From PubChem BioAssay
Unmarked numbers belong to inactive results. This is one part of the list. The source made the active and inactive calls.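 How the source made its calls, unless noted: active means mean inhibition over 43.08%, the solvent-only control mean plus 3 SD; inactive means the rest.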

Experiments:
[1] = target: Nuclear receptor coactivator 3 (Homo sapiens) (UniProt Q9Y6Q9); assay: NCOA3 GAL4-fusion reporter inhibition – cell-based, luminescence, quadruplicate, confirmation (AID 588792); details: HEK293 GAL4-SRC3 luciferase reporter, at 3.6 µM, hits give high values;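 further: 0% = DMSO treated cells and 100% = gossypol at 36 µM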
Chain of Nuclear receptor coactivator 3 (Homo sapiens) (Q9Y6Q9 whole entry, looked up, the tested form may be a part): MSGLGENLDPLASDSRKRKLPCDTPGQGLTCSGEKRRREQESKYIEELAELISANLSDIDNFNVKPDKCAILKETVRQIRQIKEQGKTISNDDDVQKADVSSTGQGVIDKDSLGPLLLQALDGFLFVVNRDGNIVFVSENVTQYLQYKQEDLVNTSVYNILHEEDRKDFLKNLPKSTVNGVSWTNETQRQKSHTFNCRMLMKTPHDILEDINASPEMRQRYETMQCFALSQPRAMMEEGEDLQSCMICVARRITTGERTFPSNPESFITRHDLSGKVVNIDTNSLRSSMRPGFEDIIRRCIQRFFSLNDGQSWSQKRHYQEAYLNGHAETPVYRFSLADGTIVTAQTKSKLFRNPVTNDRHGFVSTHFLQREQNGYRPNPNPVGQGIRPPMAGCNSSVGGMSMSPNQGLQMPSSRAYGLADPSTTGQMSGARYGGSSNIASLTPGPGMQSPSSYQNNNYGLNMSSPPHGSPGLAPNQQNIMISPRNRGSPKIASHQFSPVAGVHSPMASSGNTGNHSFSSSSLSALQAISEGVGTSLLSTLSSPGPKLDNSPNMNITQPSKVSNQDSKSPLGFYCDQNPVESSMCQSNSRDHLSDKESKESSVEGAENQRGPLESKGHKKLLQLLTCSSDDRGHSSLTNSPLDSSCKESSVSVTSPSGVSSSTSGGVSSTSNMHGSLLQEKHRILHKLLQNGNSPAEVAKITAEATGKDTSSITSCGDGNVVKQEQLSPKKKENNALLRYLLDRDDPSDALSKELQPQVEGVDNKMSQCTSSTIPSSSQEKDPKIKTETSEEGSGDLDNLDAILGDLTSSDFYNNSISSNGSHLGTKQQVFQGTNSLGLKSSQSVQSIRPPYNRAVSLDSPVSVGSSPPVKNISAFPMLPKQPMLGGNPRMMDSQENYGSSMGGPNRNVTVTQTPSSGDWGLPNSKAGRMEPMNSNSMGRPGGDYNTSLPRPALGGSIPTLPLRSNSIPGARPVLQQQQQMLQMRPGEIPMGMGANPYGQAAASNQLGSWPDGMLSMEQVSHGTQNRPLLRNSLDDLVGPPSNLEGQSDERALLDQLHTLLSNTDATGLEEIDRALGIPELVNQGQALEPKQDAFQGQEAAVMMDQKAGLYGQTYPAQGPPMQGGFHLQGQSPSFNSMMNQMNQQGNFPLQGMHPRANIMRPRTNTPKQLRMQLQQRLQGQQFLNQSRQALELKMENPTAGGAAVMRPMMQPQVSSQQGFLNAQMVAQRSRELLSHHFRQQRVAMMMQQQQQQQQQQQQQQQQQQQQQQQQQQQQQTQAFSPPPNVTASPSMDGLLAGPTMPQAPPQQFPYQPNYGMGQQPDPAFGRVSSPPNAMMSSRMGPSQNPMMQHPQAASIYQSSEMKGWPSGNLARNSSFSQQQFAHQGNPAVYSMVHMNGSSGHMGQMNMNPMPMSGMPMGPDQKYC

[2] = system: transactivating tegument protein VP16 (Human herpesvirus 1), Gal4-VP16 luciferase reporter; assay: repression of VP16-driven luciferase reporter – cell-based, luminescence, high throughput, counter-screen for SRC3 inhibitor project (AID 588794; in the data active means inhibition above about 30%); details: mammalian cells, at 3.6 µM, hits give high values
[3] = target: Nuclear receptor coactivator 1 (Homo sapiens) (UniProt Q15788); assay: NCOA1 GAL4-fusion reporter inhibition – cell-based, luminescence, quadruplicate, confirmation (AID 588820;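 active means mean inhibition above 46.68%, the untreated control wells mean plus 3 SD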;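 further: 0% = DMSO wells and 100% = gossypol 36 µM treated wells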); details: HEK293 GAL4-SRC1 luciferase reporter, at 3.6 µM, hits give high values
Chain of Nuclear receptor coactivator 1 (Homo sapiens) (Q15788 whole entry, looked up, the tested form may be a part): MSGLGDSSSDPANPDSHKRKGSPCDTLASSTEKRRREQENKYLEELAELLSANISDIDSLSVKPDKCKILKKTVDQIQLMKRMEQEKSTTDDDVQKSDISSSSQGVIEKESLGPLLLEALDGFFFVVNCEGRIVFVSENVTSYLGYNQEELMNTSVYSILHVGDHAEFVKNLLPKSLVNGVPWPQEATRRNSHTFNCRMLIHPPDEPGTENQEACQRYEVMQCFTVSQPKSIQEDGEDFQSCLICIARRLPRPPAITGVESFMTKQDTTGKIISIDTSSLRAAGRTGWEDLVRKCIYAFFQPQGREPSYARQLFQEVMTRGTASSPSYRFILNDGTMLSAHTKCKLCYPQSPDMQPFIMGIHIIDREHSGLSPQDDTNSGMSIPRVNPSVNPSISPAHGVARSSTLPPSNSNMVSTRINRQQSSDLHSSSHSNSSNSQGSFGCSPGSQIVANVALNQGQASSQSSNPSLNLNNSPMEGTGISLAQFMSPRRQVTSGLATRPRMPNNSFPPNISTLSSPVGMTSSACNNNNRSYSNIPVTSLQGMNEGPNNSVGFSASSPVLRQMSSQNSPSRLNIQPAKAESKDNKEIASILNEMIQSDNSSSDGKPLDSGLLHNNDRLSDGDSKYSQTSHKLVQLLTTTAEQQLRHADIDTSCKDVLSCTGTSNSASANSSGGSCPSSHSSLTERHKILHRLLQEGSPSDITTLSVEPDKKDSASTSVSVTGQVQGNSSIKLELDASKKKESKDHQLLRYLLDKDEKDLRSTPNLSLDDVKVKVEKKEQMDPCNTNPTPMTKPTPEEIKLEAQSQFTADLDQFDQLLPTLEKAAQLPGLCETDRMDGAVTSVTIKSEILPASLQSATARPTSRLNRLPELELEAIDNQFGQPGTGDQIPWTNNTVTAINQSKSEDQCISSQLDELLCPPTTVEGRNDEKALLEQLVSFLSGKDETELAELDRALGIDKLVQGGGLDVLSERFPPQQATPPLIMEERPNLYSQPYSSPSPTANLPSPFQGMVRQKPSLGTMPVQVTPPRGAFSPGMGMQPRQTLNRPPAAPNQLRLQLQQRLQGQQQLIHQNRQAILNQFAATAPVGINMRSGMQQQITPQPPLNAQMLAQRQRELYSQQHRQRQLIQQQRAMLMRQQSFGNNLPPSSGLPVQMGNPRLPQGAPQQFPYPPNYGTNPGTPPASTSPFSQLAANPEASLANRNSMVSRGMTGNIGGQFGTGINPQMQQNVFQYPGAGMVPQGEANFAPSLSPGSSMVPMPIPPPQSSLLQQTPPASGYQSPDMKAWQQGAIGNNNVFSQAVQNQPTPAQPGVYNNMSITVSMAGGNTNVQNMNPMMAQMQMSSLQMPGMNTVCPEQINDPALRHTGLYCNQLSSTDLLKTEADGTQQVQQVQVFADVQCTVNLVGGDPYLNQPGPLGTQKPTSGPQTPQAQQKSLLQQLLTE

[4] = repression of VP16-driven luciferase reporter – cell-based, luminescence, high throughput, counter-screen for SRC1 inhibitor project (AID 588824; in the data active means inhibition above about 25%); details: cell-based VP16 transactivation luciferase luminescence; at 3.6 µM; hits give high values
[5] = system: transactivating tegument protein VP16 (Human herpesvirus 1); assay: compounds suppressing VP16-driven luciferase signal – cell-based, luminescence, single concentration, counter-screen for SRC2 inhibitor project (AID 652007; in the data active means inhibition above about 36%); details: cell-based VP16 transactivation luciferase reporter, at 8.9 µM, hits give high values
[6] = target: Nuclear receptor coactivator 2 (Homo sapiens) (UniProt Q15596); assay: inhibition of GAL4-SRC2 driven luciferase expression – cell-based, luminescence, HEK293, triplicate, confirmation (AID 652008;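 active means mean inhibition above 46.5%, the solvent-only control mean plus 3 SD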;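 further: 0% = DMSO-treated cells and 100% = Gossypol at 36 µM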); details: HEK293 GAL4-SRC2 luciferase reporter, at 8.9 µM, hits give high values
Chain of Nuclear receptor coactivator 2 (Homo sapiens) (Q15596 whole entry, looked up, the tested form may be a part): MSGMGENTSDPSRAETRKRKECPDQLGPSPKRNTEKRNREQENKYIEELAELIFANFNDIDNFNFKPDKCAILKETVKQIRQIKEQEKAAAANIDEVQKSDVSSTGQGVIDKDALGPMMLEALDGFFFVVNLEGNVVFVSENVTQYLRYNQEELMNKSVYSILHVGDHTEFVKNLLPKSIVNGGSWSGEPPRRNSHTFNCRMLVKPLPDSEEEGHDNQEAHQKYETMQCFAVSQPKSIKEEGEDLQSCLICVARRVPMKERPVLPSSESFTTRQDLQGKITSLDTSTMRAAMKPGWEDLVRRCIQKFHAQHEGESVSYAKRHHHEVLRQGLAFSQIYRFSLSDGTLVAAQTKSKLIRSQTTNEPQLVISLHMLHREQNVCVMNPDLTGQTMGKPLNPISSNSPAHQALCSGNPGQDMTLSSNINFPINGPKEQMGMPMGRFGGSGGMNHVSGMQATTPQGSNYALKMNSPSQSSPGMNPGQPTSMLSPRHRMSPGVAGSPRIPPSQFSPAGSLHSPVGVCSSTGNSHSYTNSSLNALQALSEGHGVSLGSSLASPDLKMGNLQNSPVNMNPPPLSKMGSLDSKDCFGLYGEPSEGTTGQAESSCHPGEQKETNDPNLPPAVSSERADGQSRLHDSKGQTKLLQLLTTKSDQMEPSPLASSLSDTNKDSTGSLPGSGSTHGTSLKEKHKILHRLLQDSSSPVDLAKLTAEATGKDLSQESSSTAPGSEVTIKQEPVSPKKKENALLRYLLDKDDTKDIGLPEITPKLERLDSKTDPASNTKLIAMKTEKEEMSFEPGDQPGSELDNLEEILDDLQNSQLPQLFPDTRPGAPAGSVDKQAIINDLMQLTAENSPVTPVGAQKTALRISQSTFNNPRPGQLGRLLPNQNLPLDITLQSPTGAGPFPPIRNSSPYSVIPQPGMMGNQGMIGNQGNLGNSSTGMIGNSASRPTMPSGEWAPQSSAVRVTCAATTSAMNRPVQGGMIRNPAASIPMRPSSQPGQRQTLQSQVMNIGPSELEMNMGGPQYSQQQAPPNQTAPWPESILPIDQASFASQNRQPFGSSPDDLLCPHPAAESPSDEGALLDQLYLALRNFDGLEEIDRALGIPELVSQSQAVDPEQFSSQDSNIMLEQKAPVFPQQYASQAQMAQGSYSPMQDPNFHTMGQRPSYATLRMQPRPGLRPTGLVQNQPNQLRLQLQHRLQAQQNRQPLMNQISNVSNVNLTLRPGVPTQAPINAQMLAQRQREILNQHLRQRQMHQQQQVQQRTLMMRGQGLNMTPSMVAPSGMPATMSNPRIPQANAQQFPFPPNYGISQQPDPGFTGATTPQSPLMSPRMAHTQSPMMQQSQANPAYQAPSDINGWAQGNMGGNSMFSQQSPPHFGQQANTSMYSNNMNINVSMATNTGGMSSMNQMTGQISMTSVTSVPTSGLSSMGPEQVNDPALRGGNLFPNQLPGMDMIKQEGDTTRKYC

[7] = VP16-driven transactivation reporter suppression – cell-based, luminescence, HEK293, counter-screen for COUP-TFII antagonist project (AID 687007; in the data active means inhibition above about 13%); details: HEK293 Gal4-VP16 luciferase reporter, at 8.5 µM, hits give high values
[8] = target: COUP transcription factor 2 (Homo sapiens) (UniProt P24468); assay: retest of COUP-TFII reporter suppressors – cell-based, luciferase reporter, HEK293, triplicate, confirmation (AID 687008;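 active means mean inhibition over three repeats above a set limit taken from the earlier primary screen, cut at about 38% in these data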;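 further: 100% = cells given the luciferase reporter alone without the COUP-TF2 vector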); details: HEK293 NGFI-A luciferase reporter, luminescence; at 8.5 µM; hits give high values
Chain of COUP transcription factor 2 (Homo sapiens) (P24468 whole entry, looked up): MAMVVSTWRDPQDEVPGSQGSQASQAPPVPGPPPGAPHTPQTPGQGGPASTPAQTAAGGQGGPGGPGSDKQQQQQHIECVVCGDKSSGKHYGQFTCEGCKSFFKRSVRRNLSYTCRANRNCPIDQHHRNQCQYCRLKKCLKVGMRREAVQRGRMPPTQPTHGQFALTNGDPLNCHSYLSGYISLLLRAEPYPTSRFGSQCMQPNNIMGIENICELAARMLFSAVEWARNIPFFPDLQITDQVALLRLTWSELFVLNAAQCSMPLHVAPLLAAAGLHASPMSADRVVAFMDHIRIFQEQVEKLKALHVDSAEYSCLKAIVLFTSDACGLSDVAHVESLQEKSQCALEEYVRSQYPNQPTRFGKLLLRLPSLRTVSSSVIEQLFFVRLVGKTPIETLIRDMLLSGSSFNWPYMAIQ

SMILES	inhibition [1]	inhibition [2]	inhibition [3]	inhibition [4]	inhibition [5]	inhibition [6]	inhibition [7]	inhibition [8] [%]
Cc1noc(/C=C/c2ccccn2)c1[N+](=O)[O-]	54.6% (active)	47.8% (active)	48.4% (active)	37% (active)	25.9%	29.3%	–	–
Cc1ccc(C(=O)Nc2cnc3ccccc3c2)cc1	44.4% (active)	9.25%	-70.2%	23.4%	50.7% (active)	84.9% (active)	–	–
NC(=O)c1sc2nc3c(c(-c4ccccc4)c2c1N)CCC3	77.1% (active)	54.8% (active)	72.8% (active)	49.3% (active)	12.9%	51% (active)	18.6% (active)	31.9
COc1ccc(-c2nc(-c3ccccn3)no2)cc1	63.4% (active)	48.2% (active)	16.6%	44.4% (active)	62.5% (active)	80.7% (active)	–	–
C=Cc1ccc(CC2(C)C(=O)Nc3ccc(-c4cccnc4)cc32)cc1 (centres undefined)	45.2% (active)	38% (active)	53.8% (active)	31.1% (active)	2.06%	35%	–	–
CN(C)C(=O)c1cccc(-c2cnc3sc(NCc4ccc5c(c4)OCO5)nn23)c1	53.2% (active)	35.7% (active)	51.8% (active)	33.7% (active)	8.86%	62.2% (active)	–	–
O=[N+]([O-])c1ccc2ncnc(N3CCN(Cc4ccc5c(c4)OCO5)CC3)c2c1	74.2% (active)	53.2% (active)	64.4% (active)	64.9% (active)	8.73%	54.2% (active)	–	–
Cc1cc(C(=O)COC(=O)C2CC2)c(C)n1-c1ccc(F)cc1	4.63%	5.67%	-12.9%	-14.9%	1.88%	20.3%	-16.4%	30.3
Cc1csc(SCC(=O)c2cc(C)n(Cc3cccs3)c2C)n1	9.06%	-12.3%	-81.8%	-42.6%	-28.2%	31.4%	–	–
O=C(CCl)N1N=C(c2ccco2)CC1c1ccco1 (centres undefined)	59.1% (active)	12.5%	32.7%	4.7%	36.6% (active)	67.9% (active)	–	–
OCCCNc1ncnc2scc(-c3ccc(Cl)cc3)c12	62.6% (active)	47.1% (active)	62.6% (active)	39.2% (active)	5.28%	46.5% (active)	–	–
O=C(/C=C/c1ccccc1)CC(O)(c1ccccc1)C(F)(F)F (centres undefined)	38.5%	31% (active)	12.9%	45.9% (active)	21.8%	32.7%	–	–
CN(Cc1nccs1)C(=O)c1cc(COc2cccc3cnccc23)on1	27.5%	36.1% (active)	19.8%	34.7% (active)	16.6%	51.8% (active)	–	–
COc1ccc(/C=C2/SC(=S)N(CCC(=O)O)C2=O)cc1	34.8%	4.06%	23%	0.23%	-21.3%	85.1% (active)	–	–
Cc1c(CC(=O)NCCCC(=O)O)c(=O)oc2cc3c(cc12)CCC(C)(C)O3	35.8%	17.2%	15.6%	15.5%	58.8% (active)	60.9% (active)	–	–
Cc1[nH]nc2ncc(C(=O)c3ccccc3O)cc12	73.3% (active)	43.9% (active)	68.7% (active)	48.9% (active)	-2.08%	50.4% (active)	–	–
COc1ccc(-c2cn[nH]c2-c2ccc(O)cc2O)cc1	67.1% (active)	46.2% (active)	53.9% (active)	37.3% (active)	-0.83%	50% (active)	–	–
COc1ccc2ncn(-c3ccccc3)c2c1	49.2% (active)	32.7% (active)	46.1%	23.7%	-12.1%	38.2%	–	–
COc1ccc2[nH]c3c(c2c1)CC(C)NC3=O (centres undefined)	73% (active)	49.7% (active)	67.3% (active)	52.2% (active)	14.3%	41.6%	–	–
Cn1c(/C=C/c2cccc([N+](=O)[O-])c2)c([N+](=O)[O-])c(=O)n(C)c1=O	37.6%	41.4% (active)	32.5%	40.8% (active)	7.43%	25.7%	–	–
